Data published in PubChem BioAssay (NCI).
This is part of a sample that, as a whole, favours compounds with a hit. Of some 83,000 tested, about 20% had one in any assay.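 Growth was measured after 48 h exposure to one concentration of compound in 96-well plates. Values under 10 count as active.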 Values without a mark were called inactive. Active and inactive are the calls of the source.

These compounds were tested on MDA-MB-468 breast (assay: NCI-60 one-dose screen, 48 h (100 = growth as untreated, 0 = no growth, -100 = all killed)). Details: 10 µM unless noted.

Structure (SMILES) | growth
O=C(CSc1nnc(-c2ccc(Cl)cc2)n1-c1ccccc1)Nc1cccc(F)c1 | 17.2%
O=S(=O)(NCCCNc1cc(-c2c(-c3cccc(O)c3)nc3sccn23)ccn1)c1cccc2ccccc12 | 38.3%
COc1ccc(OC)c(Nc2nnc(-c3cc(OC)c(OC)c(OC)c3)o2)c1 | 92%
OCCN1CCOCC1 | 117%
CC(=O)c1ccc(-n2cc(CN3CCN(c4cc5c(cc4F)c(=O)c(C(=O)O)cn5C4CC4)CC3)nn2)cc1 | 72.5%
Cc1cc(N(CCCNc2ccnc3cc(Cl)ccc23)Cc2cccs2)nc(Cl)n1 | 1.63% (active)
CCc1c2c(nc3ccc(OCc4ccc(B5OC(C)(C)C(C)(C)O5)cc4)cc13)-c1cc3c(c(=O)n1C2)COC(=O)[C@]3(O)CC | -42% (active)
COc1ccc(CN2c3ccccc3Sc3ccccc32)c(F)c1 | 2.44% (active)
[Ag].[Ag].[NH-]S(=O)(=O)c1ccc(N=Nc2cc(N=Nc3ccc(S([NH-])(=O)=O)cc3)c3c(NC(=O)C(Cl)Cl)cccc3c2OC(=O)C(Cl)Cl)cc1.[c-]1nccs1.[c-]1nccs1 | 61.4%
CC1(C)CC(=O)C2=C(C1)OC(C(=O)c1ccccc1)C2c1cccc(Oc2ccccc2)c1 (stereo not given) | 33%
O=c1oc2cc(OS(=O)(=O)C3CC3)ccc2c2c1CCCCCC2 | 39%
CC1=C(C(=O)OCC2CCN(C(=O)OC(C)(C)C)CC2)[C@@H](c2cccc(C#N)c2)C2=C(CC(C)(C)CC2=O)N1 | 52.2%
Cc1c(C(=O)/C=C/c2csc3ccccc23)[n+](=O)c2ccccc2n1[O-] | -16.5% (active)
O=C1c2cccnc2C(=O)c2nc3cc(N4CCN(C5CC5)CC4)ccc3nc21 | -22% (active)
Oc1ccc2c(c1)CCc1ccccc1-2 | 105%
COc1cc(NCCCCN=C(N)NC(N)=NC(C)C)c2ncccc2c1 | -61.8% (active)
CCOC(=O)c1c(C)c2c(n1C)CSc1cc(S(=O)(=O)c3ccccc3)c(=O)[nH]c1-2 | 2.42% [100 µM] (active)
O=Cc1c[nH]c2ccc(NC(=O)OCc3ccccc3)cc12 | 109%
CCN1CCCC1CNC(=O)c1ncc(-c2ccc(C(F)(F)F)cc2)c(NC2CCCCCC2)n1 (stereo not given) | 80.8%
C=C1C(=O)O[C@@H]2[C@@H]3O[C@@](C)(CC/C=C(\C)CCC[C@@H]2C)[C@H](O)C[C@@H]13 | -24.9% (active)

Structure (SMILES) | growth
CCCCCCCCCCCC[n+]1ccccc1 (tested in a mixture with another compound) | -37.6% (active)
O=C1/C(=C\c2ccc(F)cc2)CN(C(=O)c2ccccc2)C/C1=C\c1ccc(F)cc1 | 5.47% (active)
O=C(C=C=Nc1ccccc1)C(=O)N=C=Cc1ccccc1 | 22%
CCCCC/C(C=C(C#N)C#N)=C/c1ccccc1 | 97.9%
CN(C)Cc1ccccn1 | 105%
N#C/C(=C\c1ccc(Br)cc1)n1nnc2c(F)cccc21 | -10.8% (active)
COc1cc(Cn2ccc3c2-c2oncc2CC3)cc(OC)c1 | 10.9%
Clc1ccc2sc(-c3ccccc3)nc2c1 | 68.9%
O=C(Nc1cccc(-c2ccc(N3CCOCC3)nn2)c1)Nc1cccc(C(F)(F)F)c1 | 29.1%
CC(C)(C)n1cc(-c2ccnc(NCCCNS(=O)(=O)c3ccccc3)c2)c(-c2cccc(O)c2)n1 | 9.54% (active)
CCN(CC)CCn1c2ccc(OC)cc2c2sc3cc(OC)ccc3c(=O)c21 | 14.5%
O=C1c2c(c3c4ccccc4n(CCCCCCN4CCOCC4)c3c3[nH]c4ccccc4c23)C(=O)N1O | 103%
CCCCc1n(Cc2ccc3ccccc3c2)c2ccccc2[n+]1Cc1ccc2ccccc2c1 | -78.1% (active)
CC1CCN(CCOc2ccc(CNc3ccc4nc(CCC5CCCCC5)[nH]c4c3)cc2)CC1 | 14.2%
C=C(C)[C@H]1CC/C(C)=C/CC[C@]2(C)O[C@H]2CC/C(COC(C)=O)=C\C1=O | 115%
CCOC(=O)C1C(=O)C(=O)N(C(C)C)C1C(=O)OCC (stereo not given) | 98.4%
CC(C)OCC(CCl)OC(=O)Nc1ccccc1 (stereo not given) | 112%
[2H]C([2H])([2H])Oc1ccc(F)cc1/C=C/C(=O)/C=C(O)/C=C/c1cc(F)ccc1OC([2H])([2H])[2H] | 91.6%
Oc1ccccc1/C=N/NC(=S)NC1CC2C=CC1C2 (stereo not given) | 73.1%
O=C(/C=C/c1ccc(Br)cc1)c1ccc(-n2cc(CN3CCN(c4cc5c(cc4F)c(=O)c(C(=O)O)cn5C4CC4)CC3)nn2)cc1 | 92.2%
